Test results as given in PubChem BioAssay.
Calls of active or inactive are those of the source.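 Rule for the calls, unless noted: active = visual image review flags a hit and inhibition of aggregation exceeds 20%; inconclusive = visual hit but inhibition at or below 20%; inactive = no hit on visual image review.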

How the values were obtained:
[1] = inhibitors of TNFa-induced NFkB p65 translocation, primary screen, imaging, HUVEC, MLSMR starter and 10KST1 sets (AID 438;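 active = inhibition above 20% together with a positive visual image hit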;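 note: compound added about 3h40 before a 20 min TNFalpha stimulation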;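 for inhibition: signal is the nuclear over cytoplasmic p65 intensity ratio per well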); details: HUVEC TNFa-induced p65 nuclear translocation; cell count: measured here: nuclei count (cytotoxicity indicator), at 2.08 µM; inhibition: at 2 µM, stronger effect = higher value, 0% TNFa-plus-vehicle, 100% no-TNFa wells
[2] = inhibitors of mutant huntingtin aggregation, primary screen, imaging, exon1htt(103Q)mCFP cells, high-content imaging (AID 483); details: exon1htt(103Q)mCFP cell line, aggregate imaging, at 2 µM; inhibition of aggregation: stronger effect = higher value; nuclei count: measured here: cell count, toxicity;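 note: compound exposure lasted 3 days before fixation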;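 for nuclei count: percent of the per-plate median nuclei count of sample wells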
[3] = inhibitors of E-selectin induction by TNFa, primary screen, imaging, HUVEC, immunofluorescence, MLSMR starter and 10KST1 sets (AID 487;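 active = visually confirmed hit in the image check and inhibition above 20%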;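 for inhibition: signal is fraction of cell area covered by stained E-selectin grains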;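 for nuclei count: 100% = median nuclei count of all wells on the same plate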); details: HUVEC TNFalpha-induced E-selectin immunofluorescence imaging, at 2 µM; inhibition: stronger effect = higher value; nuclei count: measured here: cell number, toxicity
[4] = target: Voltage-gated potassium channel subunit beta-2 (Rattus norvegicus) (UniProt P62483); experiment: KvBeta enzyme negative modulators, primary screen, biochemical, NADPH fluorescence (AID 622;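 active = fluorescence slope higher than the sample average by over 3 SD, cut at about -0.22 in these data, passing the limit was not always enough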;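 note: slope of raw intensity against log time taken from 70 to 1610 s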); details: recombinant KvBeta, 4-cyanobenzaldehyde reduction, at 10 µM, stronger effect = higher value
[5] = target: Voltage-gated potassium channel subunit beta-2 (Rattus norvegicus) (UniProt P62483); experiment: KvBeta positive modulators, primary screen, biochemical, NADPH fluorescence (AID 623;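 active = NADPH fluorescence slope more negative than the mean of all samples by about 3 SD, 99.7% confidence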;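 note: fluorescence intensity change per second fitted from 20 to 320 s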); details: Recombinant KvBeta, NADPH fluorescence decrease slope, 10 min; at 10 µM; stronger effect = lower value
[6] = target: Alpha-2C adrenergic receptor (Homo sapiens) (UniProt P18825); experiment: modulators of alpha2C/GIRK thallium flux, primary screen, cell-based, HEK293 alpha2C/GIRK1/2 (AID 624;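 active = fluorescence slope after compound addition differing from the mean of all screened samples at 99.7% confidence, in either direction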;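 note: slope of fluorescence ratio to pre-addition baseline per second over 15 to 24 s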); details: thallium flux BTC fluorescence, at 10 µM, actives lie on both sides
[7] = inhibitors of Sendai virus-induced IRF3 signaling, primary screen, TLR/RLR signaling modifier project, cell-based, Sendai virus stimulus, luciferase, 10K MLSCN set (AID 602276;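 active = inhibition at or above 50% at 10 µM; inactive = inhibition below 50%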;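 note: firefly luciferase from ISG56 promoter only with Renilla not read in this screen; 0% = Sendai virus plus DMSO and 100% = medium plus DMSO without virus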); details: HEK293 RL24 IRF3 luciferase reporter, at 10 µM, stronger effect = higher value
[8] = inhibitors of poly I:C-induced TLR3 signaling, primary screen, cell-based, poly I:C stimulus, luciferase, 10K MLSCN set (AID 602277;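 active = inhibition of the reporter signal at or above 50%; inactive = inhibition below 50%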); details: HEK293-TLR3 RL24 IRF3 luciferase reporter, at 10 µM, stronger effect = higher value

Sequence of Voltage-gated potassium channel subunit beta-2 (Rattus norvegicus) (P62483 whole entry, looked up): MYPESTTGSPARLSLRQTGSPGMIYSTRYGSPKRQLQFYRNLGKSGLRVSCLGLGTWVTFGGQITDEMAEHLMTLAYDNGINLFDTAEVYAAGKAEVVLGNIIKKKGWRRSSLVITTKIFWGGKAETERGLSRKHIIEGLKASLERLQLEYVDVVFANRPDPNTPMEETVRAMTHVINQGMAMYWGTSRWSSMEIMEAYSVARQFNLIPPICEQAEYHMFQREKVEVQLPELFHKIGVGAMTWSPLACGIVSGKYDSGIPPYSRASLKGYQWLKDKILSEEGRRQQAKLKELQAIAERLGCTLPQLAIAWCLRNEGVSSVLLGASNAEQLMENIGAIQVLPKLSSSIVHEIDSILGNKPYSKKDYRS
Sequence of Alpha-2C adrenergic receptor (Homo sapiens) (P18825 whole entry, looked up): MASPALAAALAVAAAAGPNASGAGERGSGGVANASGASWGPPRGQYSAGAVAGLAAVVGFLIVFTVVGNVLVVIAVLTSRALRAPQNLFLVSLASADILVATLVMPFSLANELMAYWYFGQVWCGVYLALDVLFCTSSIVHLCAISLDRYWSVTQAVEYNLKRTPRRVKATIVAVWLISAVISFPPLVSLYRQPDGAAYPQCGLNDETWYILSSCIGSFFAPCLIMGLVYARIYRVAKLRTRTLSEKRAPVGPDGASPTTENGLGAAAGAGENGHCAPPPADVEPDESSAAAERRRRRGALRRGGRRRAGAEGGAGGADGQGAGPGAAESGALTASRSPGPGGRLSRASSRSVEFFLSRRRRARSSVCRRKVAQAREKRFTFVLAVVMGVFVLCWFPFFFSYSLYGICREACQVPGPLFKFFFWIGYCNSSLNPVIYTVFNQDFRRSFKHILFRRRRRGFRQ

Row | Structure (SMILES) | cell count [1] | inhibition [1] | inhibition of aggregation [2] | nuclei count [2] | inhibition [3] | nuclei count [3] | fluorescence slope [4] | NADPH fluorescence slope [5] | slope [6] | inhibition [7] | inhibition [8]
1 | COc1ccc(-c2nc(CSCC(=O)NCc3ccc4c(c3)OCO4)c(C)o2)cc1OC | 477 | -3.3% (inactive) | 16.1% (inactive) | 104% | -83% (inactive) | 114% | -0.43 (inactive) | -5.4e-05 (inactive) | 0.00553 (inactive) | 9.89% (inactive) | 20.1% (inactive)
2 | Cc1ccccc1Nc1cc2ccccc2c(=O)[nH]1 | 481 | -12.2% (inactive) | -19.5% (inactive) | 102% | -35% (inactive) | 98.8% | -0.17 (inactive) | 1.6e-05 (inactive) | 0.00385 (inactive) | -7.13% (inactive) | 20.8% (inactive)
3 | COC(=O)N1CC(c2ccccc2)CC1=O (stereo unspecified) | 639 | -0.6% (inactive) | -22.4% (inactive) | 119% | -61.9% (inactive) | 73% | -0.47 (inactive) | -0.000268 (inactive) | 0.00505 (inactive) | 7.79% (inactive) | 16.7% (inactive)
4 | COc1ccc(C2CC(c3cccs3)n3nc(N)nc3N2)cc1 (stereo unspecified) | 619 | -6.3% (inactive) | 7.8% (inactive) | 122% | -38.1% (inactive) | 118% | -0.533 (inactive) | -1.5e-05 (inactive) | 0.00849 (inactive) | -3.14% (inactive) | -18.2% (inactive)
5 | CCCC(=O)N(c1ccc2oc(=O)sc2c1)S(=O)(=O)c1ccccc1 | 318 | 3.5% (inactive) | -12.8% (inactive) | 104% | -45.1% (inactive) | 80% | -0.61 (inactive) | -2.4e-05 (inactive) | 0.00625 (inactive) | 14.8% (inactive) | 17.5% (inactive)
6 | Nc1nnnn1NCc1cccc(OCc2ccccc2)c1 | 582 | -9.5% (inactive) | 11.2% (inactive) | 64.2% | -2.2% (inactive) | 137% | -0.5 (inactive) | -2.7e-05 (inactive) | 0.00425 (inactive) | 5.03% (inactive) | -6.8% (inactive)
7 | C=CCSC1=C(C#N)C(c2ccccc2)CC(=O)N1 (stereo unspecified) | 486 | -1.6% (inactive) | 1.6% (inactive) | 101% | -112% (inactive) | 104% | -0.527 (inactive) | 8.1e-07 (inactive) | 0.00534 (inactive) | 6.68% (inactive) | 8.17% (inactive)
8 | CC(C)COC(=O)N(C)c1ccc(C(O)(C(F)(F)F)C(F)(F)F)cc1 | 744 | -12.4% (inactive) | -7.8% (inactive) | 116% | -56.8% (inactive) | 112% | -0.618 (inactive) | -4.8e-06 (inactive) | 0.00749 (inactive) | -9.85% (inactive) | -5.85% (inactive)
9 | COc1ccccc1N1CCN(CC(O)c2ccc3cc[nH]c3c2)CC1 (stereo unspecified) | 633 | -3.9% (inactive) | 3.6% (inactive) | 114% | -43.4% (inactive) | 105% | -0.54 (inactive) | -1.4e-05 (inactive) | 0.0062 (inactive) | -0.148% (inactive) | 27.7% (inactive)
10 | Cc1cc(CN2CCN(CCC#N)CC2)c(O)c(C2(C)CCCCC2)c1 | 527 | -12.3% (inactive) | 5.3% (inactive) | 98.4% | -197% (inactive) | 90.4% | -0.541 (inactive) | 4e-05 (inactive) | 0.00432 (inactive) | -14.9% (inactive) | 4.95% (inactive)
11 | Cc1cc(C)n2c(SCCN3C(=O)c4ccccc4C3=O)nnc2n1 | 787 | -5.1% (inactive) | 12.4% (inactive) | 126% | -8.9% (inactive) | 107% | -0.572 (inactive) | -1.7e-05 (inactive) | 0.00697 (inactive) | 10.1% (inactive) | 24.4% (inactive)
12 | Cc1cc(C)c2c(C)nn(C3CCCCC3)c2n1 | 318 | 1.7% (inactive) | 27.2% (inactive) | 79.1% | 33.7% (inactive) | 86.7% | -0.514 (inactive) | 1.4e-05 (inactive) | 0.00644 (inactive) | -18.5% (inactive) | -5.34% (inactive)
13 | N#CC1=C(SCC(=O)NC2CCCCC2)NC(=O)CC1c1ccco1 (stereo unspecified) | 709 | -7.8% (inactive) | -1.4% (inactive) | 62% | -10.6% (inactive) | 102% | -0.525 (inactive) | -5.1e-05 (inactive) | 0.00537 (inactive) | 10.9% (inactive) | 14% (inactive)
14 | C=CCc1c(C)nc(SC)nc1Nc1ccc(C(=O)O)cc1 | 497 | 7.2% (inactive) | 7.3% (inactive) | 106% | -41.5% (inactive) | 118% | -0.488 (inactive) | -3.9e-05 (inactive) | 0.00683 (inactive) | 4.8% (inactive) | 21.7% (inactive)
15 | CC(C)Cn1c(=O)c(C2=NS(=O)(=O)c3ccccc3N2)c(O)c2ccccc21 | 407 | -0.4% (inactive) | 10.3% (inactive) | 93.8% | -61.6% (inactive) | 125% | -0.353 (inactive) | -0.000128 (inactive) | 0.00697 (inactive) | 15.1% (inactive) | 18% (inactive)
16 | O=C(CCOc1ccccc1)NCc1ccccc1 | 729 | -17.6% (inactive) | -3.7% (inactive) | 97.3% | 12.7% (inactive) | 114% | -0.559 (inactive) | 7.4e-05 (inactive) | 0.00548 (inactive) | 11.5% (inactive) | 12.3% (inactive)
17 | CCOC(=O)c1ccc2[nH]c3c(c2c1)CN(C)CC3 | 686 | -1.3% (inactive) | 28.7% (inactive) | 73.1% | -29.4% (inactive) | 114% | -0.543 (inactive) | -5.6e-05 (inactive) | 0.00602 (inactive) | 5.79% (inactive) | 21.3% (inactive)
18 | COc1ccc(C2CC(c3ccc(Cl)cc3Cl)Nc3nc(N)nn32)cc1 (stereo unspecified) | 578 | 2.3% (inactive) | -1.8% (inactive) | 105% | -10.3% (inactive) | 102% | -0.593 (inactive) | 1.1e-05 (inactive) | 0.00847 (inactive) | 13.9% (inactive) | 36.6% (inactive)
19 | Cc1cc(NS(=O)(=O)c2ccc(NC(=O)Nc3ccc4c(c3)OCO4)cc2)no1 | 599 | -10.7% (inactive) | -12.8% (inactive) | 108% | -96.1% (inactive) | 112% | -0.393 (inactive) | -5.2e-05 (inactive) | 0.00596 (inactive) | -9.3% (inactive) | -20.7% (inactive)
20 | Cc1cc(C)cc(NC(=O)C2CCCN(S(=O)(=O)c3cnc[nH]3)C2)c1 (stereo unspecified) | 595 | 17.2% (inactive) | -39.1% (inactive) | 97.1% | -30% (inactive) | 124% | -0.523 (inactive) | 1.2e-05 (inactive) | 0.00642 (inactive) | 14.1% (inactive) | 33.8% (inactive)
21 | Fc1ccc(-n2c(Cc3ccccc3)nnc2SCc2nc(-c3cccs3)no2)cc1 | 466 | 2.5% (inactive) | 0.1% (inactive) | 86.5% | -52.5% (inactive) | 108% | -0.63 (inactive) | -4.2e-05 (inactive) | 0.00381 (inactive) | -1.69% (inactive) | 1.22% (inactive)
22 | COC(=O)CN(c1ccc(C)c(Cl)c1)S(C)(=O)=O | 322 | 4% (inactive) | -11.9% (inactive) | 117% | 13.8% (inactive) | 110% | -0.506 (inactive) | -4.6e-05 (inactive) | 0.00698 (inactive) | 13.7% (inactive) | 19.8% (inactive)
23 | CCOC(=O)/N=C(/NC(=O)Nc1ccc(C(=O)OCC)cc1)OC | 266 | -3.6% (inactive) | 17% (inactive) | 92.2% | 7.6% (inactive) | 108% | -0.583 (inactive) | -6e-05 (inactive) | 0.00625 (inactive) | 13.9% (inactive) | 23.9% (inactive)
24 | O=C(Nc1ccc(N2C(=O)C3C4C=CC(C4)C3C2=O)cc1)Nc1nncs1 (stereo unspecified) | 668 | -9.8% (inactive) | 4.9% (inactive) | 92% | -77.5% (inactive) | 125% | -0.579 (inactive) | 6.4e-08 (inactive) | 0.0068 (inactive) | 2.97% (inactive) | -2% (inactive)
25 | CCCn1c(C)nc2c(c1=O)c1nc3ccccc3nc1n2CCc1ccccc1 | 470 | -3.1% (inactive) | 6.9% (inactive) | 100% | -102% (inactive) | 222% | -0.303 (inactive) | 2.6e-05 (inactive) | 0.00428 (inactive) | 3.36% (inactive) | 0.543% (inactive)
26 | Cc1nc(N2CCc3ccccc32)[nH]c(=O)c1CCC(C)C | 345 | -1.1% (inactive) | -19.6% (inactive) | 112% | -114% (inactive) | 135% | -0.439 (inactive) | -4.2e-05 (inactive) | 0.00282 (inactive) | 0.138% (inactive) | 3.18% (inactive)
